# Data published in PubChem BioAssay (Tox21).
# “And” between values parts separate entries of the source, which are not always exact repeats. Equal entries are not always repeated. Inconclusive results are not listed. Entries that show only a call come without a potency. Values without a mark were called inactive. The source made the active and inactive calls. Calls come from the whole dose curve; as a rule, active = well fitted activation curve with a large enough effect in the repeat runs; inconclusive = weak or mixed curves, or effect the other way; inactive = no such curve, though single readings can be large or run the other way.
# Assay: qHTS assay to identify small molecule agonists of the retinoic acid receptor (RAR) signaling pathway (AID 1159553)
# Conditions: C3RL4 RARE luciferase reporter, agonist, 6 h; series mostly up to 73.3 µM; activation: at the top concentration
# Excerpt: National Center for Advancing Translational Sciences [NCATS] NIH Chemical Genomics Center [NCGC] U.S. Environmental Protection Agency [EPA] National Institutes of Environmental Health Sciences [NIEHS] National Toxicology Program [NTP] Assay overview: All-trans Retinoic acid (atRA) is the potent natural metabolite of retinol and plays an important role in normal embryonic development and maintenance of cellular phenotype in adult animals. atRA is the activating ligand for the retinoic acid receptors (RARs) which form heterodimers with retinoid X receptors (RXRs) on the retinoic acid response element (RARE). Through activation of the RAR/RXRs nuclear receptors, atRA regulates the transcription of a large number of protein-coding genes and regulatory RNAs. Intracellular levels of atRA are controlled by the retinol signaling pathway (RSP) that regulates the biosynthesis and catabolism of atRA to maintain physiological levels. Chemicals that interfere with the RSP can cause abnormal intracellular levels of atRA and therefore are potential developmental toxicants. To assess compounds for the potential adverse effect on embryonic development through interfering with retinol signaling, a cell-based RARE luciferase reporter gene assay was used. C3RL4 cell line (OARSA/CFSAN/FDA, Laurel, MD) was used to screen Tox21 10K compound library for identifying activators of the RSP.
# Assay Protocol Summary: C3RL4 cells were seeded at 1,000/well in 5 uL of assay medium into white solid 1,536-well tissue culture plates (Greiner Bio-One North America Inc. Monroe, NC) using a Multidrop Combi (Thermo Scientific, Waltham, MA) dispenser. After incubation at 37 C and 5% CO2 for an overnight, 23 nL of compounds dissolved in DMSO, positive control or DMSO only were transferred by a Pintool station (Kalypsys, San Diego, CA). After 6 hr incubation at 37 C and 5% CO2, 5 uL of Amplite Luciferase reagent (AAT Bioquest Inc. Sunnyvale, CA) was added to each assay plate using a Flying Reagent Dispenser (FRD) (Aurora Discovery, San Diego, CA). Luminescence was quantified on a ViewLux plate reader (PerkinElmer, Waltham, MA) after 30 min incubation at room temperature.
# Potency is the fitted concentration of half-maximal effect.
SMILES,Potency,activation
CC(C)(C)[C@@H](O)[C@@H](Cc1ccc(Cl)cc1)n1cncn1,inactive,
CN(C)CCC(c1ccccc1)c1ccccn1 (stereo not given),inactive,
CCCCCCCCCCCCCCCO,inactive,
NNc1nncc2ccccc12,770 nM (active) and 5.17 µM (active),
CCCCOC(=O)COc1ccc(Cl)cc1Cl,,8.39%
CCCCCOC(C)=O,,-0.306% [at 94.8 µM]
O=C(O)c1ccc2c(c1)C(=O)OC2=O,inactive,
CCN(CC)c1ccc(C(=O)c2ccccc2C(=O)O)c(O)c1,10.9 µM (active) and 34.4 µM (active),
Cc1cnc(C(=O)NCCc2ccc(S(=O)(=O)NC(=O)NC3CCCCC3)cc2)cn1,,3.52%
O=P(OC(CCl)CCl)(OC(CCl)CCl)OC(CCl)CCl,inactive,
Cc1ccc(S(N)(=O)=O)cc1,inactive,
COc1ccc(Cl)cc1C(=O)NCCc1ccc(S(=O)(=O)NC(=O)NC2CCCCC2)cc1,inactive,
CC1=CCC2CC1C2(C)C (stereo not given),inactive,
CCCCCCOCCO,inactive,
C=CCOC(=O)c1ccccc1C(=O)OCC=C,inactive,
CCCCCCCCCCCCS,inactive,
O=C(O)[C@H](O)[C@@H](O)[C@H](O)[C@H](O)CO,inactive,
CCCCCCCCCCCCc1ccccc1,inactive,
ON=C1CCCCC1,,-0.204% [at 94.8 µM]
CSCCC=O,,-0.22% [at 94.8 µM]

SMILES,Potency,activation
c1ccc2c(c1)ccc1ccccc12,inactive,
C[C@H]1C[C@@H]2[C@H]([C@@H](O)C[C@@]3(C)[C@H]2CC[C@]3(O)C(=O)CO)[C@@]2(C)C=CC(=O)C=C12,inactive,
COCCCOc1ccnc(CS(=O)c2nc3ccccc3[nH]2)c1C (stereo not given),3.84 µM (active),
C/C=C1/CC2C=CC1C2 (stereo not given),inactive,
Cc1ccc(N(C)C)cc1,inactive,
CCC(O)OC(O)CC (stereo not given),inactive,
O=C(O)CC(C(=O)O)C(CC(=O)O)C(=O)O (stereo not given),inactive,
O=C(OCCOCCOC(=O)c1ccccc1)c1ccccc1,,3.12%
O=C=NCCCCCCN=C=O,inactive,
Cc1ccc2oc(=O)ccc2c1,,1.17%
COc1ccc(NC(C)=O)cc1N,inactive,
CCc1cccc(C)c1N,inactive,
O=C(O)c1cc(O)c(O)c(O)c1,,-0.0977%
CCCC(C)=O,inactive,
Fc1ccc(Br)cc1,inactive,
COc1cc(Cc2cnc(N)nc2N)cc(OC)c1OC,inactive,
CC(=O)Nc1ccccc1,inactive,
CCCCCC/C(C=O)=C\c1ccccc1,inactive,
O=C(O)CCCC[C@@H]1SC[C@@H]2NC(=O)N[C@@H]21,inactive,
C#C[C@]1(O)CC[C@H]2[C@@H]3CCC4=CC(=O)CC[C@@H]4[C@H]3CC[C@@]21C,inactive,
